Results as given in PubChem BioAssay AID488969 (Vanderbilt High Throughput Screening Facility, 2010).
Whole data set: some 110,000 compounds, median “z-score” near -0.1, cut for the highest 2% near 2. The entries come from a sample that favours the highest values as a whole. Activity calls are given as the source filed them.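 Rule for the calls: active = z-score in the third read window above 3 or below -3; inactive = the rest.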

Molecular target: Metabotropic glutamate receptor 8 (Rattus norvegicus) (UniProt P70579)
Test: mGluR8 Gi/Go-coupled signaling modulation – cell-based, rat, thallium flux, HTS, primary screen (AID 488969)
Conditions: HEK293 rat mGluR8, GIRK (G protein-gated inwardly rectifying potassium channel) thallium flux, FluoZin2; at 10 µM; stronger effect = higher value; submaximal glutamate (EC20) added with thallium

Chain of Metabotropic glutamate receptor 8 (Rattus norvegicus) (P70579 whole entry, looked up): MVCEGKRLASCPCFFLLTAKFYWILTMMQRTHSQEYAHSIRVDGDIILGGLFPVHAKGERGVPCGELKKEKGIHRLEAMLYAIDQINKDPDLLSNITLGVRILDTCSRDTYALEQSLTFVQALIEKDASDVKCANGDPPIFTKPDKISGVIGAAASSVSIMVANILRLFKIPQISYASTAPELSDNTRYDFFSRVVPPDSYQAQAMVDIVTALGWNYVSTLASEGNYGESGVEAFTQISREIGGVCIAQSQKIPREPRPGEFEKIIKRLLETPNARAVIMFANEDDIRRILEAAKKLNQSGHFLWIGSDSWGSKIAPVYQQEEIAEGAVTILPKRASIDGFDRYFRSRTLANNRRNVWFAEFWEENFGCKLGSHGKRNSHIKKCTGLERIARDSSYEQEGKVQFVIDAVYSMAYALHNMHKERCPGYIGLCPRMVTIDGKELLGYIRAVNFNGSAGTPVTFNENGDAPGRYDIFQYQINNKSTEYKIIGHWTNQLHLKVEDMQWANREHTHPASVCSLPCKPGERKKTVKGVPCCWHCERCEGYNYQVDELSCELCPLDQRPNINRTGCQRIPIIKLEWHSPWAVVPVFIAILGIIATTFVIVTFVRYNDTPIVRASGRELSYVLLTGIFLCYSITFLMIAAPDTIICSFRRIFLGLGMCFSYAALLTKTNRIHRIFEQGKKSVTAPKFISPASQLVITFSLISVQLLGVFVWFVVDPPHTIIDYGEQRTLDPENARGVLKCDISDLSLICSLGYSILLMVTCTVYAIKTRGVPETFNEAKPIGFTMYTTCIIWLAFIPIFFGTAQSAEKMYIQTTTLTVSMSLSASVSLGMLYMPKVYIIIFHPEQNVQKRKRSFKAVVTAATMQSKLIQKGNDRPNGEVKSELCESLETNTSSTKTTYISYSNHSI

SMILES	z-score
Cc1cccc(N(CC(=O)Nc2ccccc2F)S(C)(=O)=O)c1	-0.443
O=C(c1ccco1)N1CCN(S(=O)(=O)c2ccc(Cl)s2)CC1	-0.0642
CCCOc1ccc(C2c3c(oc4ccccc4c3=O)C(=O)N2CCN(CC)CC)cc1OC (configuration not stated)	0.615
CCOc1ccc(C(=O)Nc2nc(C)cc(C)n2)cc1[N+](=O)[O-]	-0.36
CC(C)n1c(O)c(N=NC(=O)Cn2ccc(C(F)(F)F)n2)c2ccccc21	1.13
O=C(CCNc1ccccc1)c1cccc([N+](=O)[O-])c1	-0.134
CCNCCNC(=O)c1c(O)c2ccccc2n(CC)c1=O	-0.289
Cc1ccc(C(O)CN2C3=NCCCN3c3ccccc32)cc1 (configuration not stated)	1.16
CC1C/C(=N/N=C2/NC(=O)CS2)CC(C)(C)C1 (configuration not stated)	-0.18
CC(=O)c1cccc(NC(=O)CN(c2cccc(F)c2)S(C)(=O)=O)c1	-0.268
CC(C)NS(=O)(=O)c1cccc2nsnc12	-0.236
Cc1nnc(SCC(=O)N2c3ccccc3C(C)(c3ccc(Cl)cc3)CC2(C)C)s1 (configuration not stated)	0.227
O=C(COc1cc(O)c2c(=O)cc(-c3ccccc3)oc2c1)c1ccccc1	0.0143
COCCNC(=O)CCCCCn1c(=S)[nH]c2ccccc2c1=O	1.77
Cc1ccc(NC(=O)c2cc(S(=O)(=O)c3ccccc3)ccc2Cl)cc1	-0.0678
Cc1cc(C)c2oc(-c3ccc(C)c(NC(=S)NC(=O)c4cccs4)c3)nc2c1	3.57 (active)
COc1ccc2[nH]c(C)c(C(=O)CN3CC(C)OC(C)C3)c2c1 (configuration not stated)	2.96
Cc1cc2[nH]c(=O)c3ccccc3n2n1	4.8 (active)
C=CCC(NC(C)c1ccccc1)c1ccco1 (configuration not stated)	0.174
Cc1ccc(Nc2nc(N)c([N+](=O)[O-])c(NCc3ccco3)n2)cc1	-0.288
COC(=O)CSc1n[nH]c(-c2ccncc2)n1	0.0349
CC(C)CC(=O)Nc1nnn(C)n1	0.332
CC(=O)c1cccc(NC(=S)NC(=O)c2ccccc2Cl)c1	1.17
CC(C)(C)c1ccc(-c2cc(N)n[nH]2)cc1	0.498
Cc1cc(C(F)(F)F)nc(SCC(=O)NC2=NC(=O)C(C)S2)n1 (configuration not stated)	0.475

SMILES	z-score
Cc1ccc(NC(=S)N2CCN(Cc3ccc4c(c3)OCO4)CC2)c(C)c1	-0.407
CC(C(=O)N1c2ccccc2CCc2ccccc21)n1nnc(-c2ccc(N(C)C)cc2)n1 (configuration not stated)	0.255
Cc1ccc(S(=O)(=O)N2CCCCC2)cc1NC(=O)COC(=O)c1cc[n+]([O-])cc1	-0.223
O=C(CCSc1ccccc1)N1CCN(C(=O)c2ccco2)CC1	-0.515
Cc1ccccc1-n1nc(CSc2nc3ccccc3[nH]2)c(-c2ccccc2)c1N	-0.755
CCc1nc(C)cn1S(=O)(=O)c1cc(Cl)c(OC)cc1Cl	2.99
C=CCn1c(=S)[nH]c2nc3c(cc2c1=O)CCCC3	4.15 (active)
CCCCNC(=S)NNC(=O)c1ccco1	-0.0425
Cc1c(N2C(=O)CS/C2=N\N=C\c2ccccc2O)c(=O)n(-c2ccccc2)n1C	3.28 (active)
COc1cccc(C(CC(=O)Nc2cccc3ccccc23)NC(=O)c2ccccc2)c1 (configuration not stated)	2.17
NC(=O)CSc1nc2cc([N+](=O)[O-])ccc2n1-c1cccc(C(F)(F)F)c1	0.159
O=C(NCc1nc2ccccc2[nH]1)c1cccc(S(=O)(=O)N2CCCC2)c1	2.4
c1ccc(-c2nc(CSc3n[nH]c(-c4cccs4)n3)cs2)cc1	0.259
O=C(NCc1ccccn1)c1cc(-c2ccccc2)nc2ccccc12	-0.314
O=C(CN1C(=O)NC2(CCCC2)C1=O)N1CCN(C(=O)c2ccco2)CC1	-1.15
Cc1nc2ccccc2n1CCc1nc2c3ccccc3nc(=S)n2[nH]1	-0.257
CC1SC(c2ccccc2Cl)NC1=O (configuration not stated)	-0.0543
CCS(=O)(=O)N1CCN(c2ccc(Cl)cc2[N+](=O)[O-])CC1	0.325
CC(C)(C)c1[nH]nc2c1C(c1ccccc1OC(=O)N1CCOCC1)C(C#N)=C(N)O2 (configuration not stated)	-2.43
CC1=CC(c2ccccc2)NC(=S)N1 (configuration not stated)	-0.113
CCc1nc(C)cn1S(=O)(=O)c1cc(Br)c(C)cc1OC	-0.193
S=c1[nH]nc(-c2ccco2)n1Cc1ccccc1	0.271
O=C(c1ccccc1)c1ccc(Oc2ncccn2)cc1	-0.321
O=C(C1CCCO1)N1N=C(c2ccc(Br)cc2)CC1c1ccco1 (configuration not stated)	-0.195
O=C1[C@@H]2[C@H](C(=O)N1Cc1ccco1)[C@H]1C=C[C@@H]2C1	-0.0939

SMILES	z-score
COc1cc(C(=S)N2CCC(C(N)=O)CC2)ccc1O	-0.479
CC(C)(C)CC(=O)NC(=S)Nc1ccccc1C(F)(F)F	0.863
CCOC(=O)C1=C(c2ccccc2)N=C2SCC(=O)N2C1c1cccc(OC)c1 (configuration not stated)	-0.311
CCOc1ccc2c(c1)-c1c(ssc1=S)C(C)(C)N2C	-0.11
C=CCn1c(-c2cccs2)nc2ccccc21	3.14 (active)
COc1ccccc1NC(=O)c1ccc(NC(=O)COC(=O)CC(NC(=O)c2ccccc2Cl)c2ccccc2)cc1 (configuration not stated)	-0.112
C/C(CC(=O)Nc1cccc2c1CCCC2)=N\NC(=O)c1cccc2ccccc12	-0.483
CN(C)S(=O)(=O)N1CCN(S(=O)(=O)c2ccccc2)CC1	-0.177
Cc1cccc(NC(=S)NNC(=O)c2csc3c2CCC(C)C3)c1 (configuration not stated)	9.39 (active)
CCCCNC(=S)N/N=C1\C(=O)c2cccc3cccc1c23	3.16 (active)
O=C1CC(c2ccccc2)=Nc2ccccc2N1	-0.0288
Cc1ccsc1C(=O)Nc1nnc(-c2ccco2)o1	0.832
CN(C)CC/C=C1/c2ccccc2Sc2c(O)cc(Cl)cc21	1.62
COc1cc(OC)c(OC)cc1NC(=O)CC1COc2ccccc2O1 (configuration not stated)	-0.0814
COc1ccc(CSCC(=O)N/N=C/c2ccccc2OCc2ccccc2)cc1	1.27
Cc1ccc(/C(O)=C2/C(=O)C(=O)N(CCN3CCOCC3)C2c2cccs2)cc1 (configuration not stated)	-0.157
CCn1c(-c2ccc(-c3ccccc3)cc2)c[nH]c1=S	3.86 (active)
COc1ccc(NC(=O)CC(c2ccc(F)cc2)c2ccc(OC)cc2)cc1 (configuration not stated)	-0.576
Cc1cccc(-n2nc3c([n+]2[O-])CCc2nonc2-3)c1C	-0.912
COc1cc2c(C(=O)N3CCN(C4CCCCC4)CC3)cn(CC(C)C)c(=O)c2cc1OC	2.68
CC(C)NC(=S)N/N=C/C1=CCC2CC1C2(C)C (configuration not stated)	-0.69
COc1ccc(S(=O)(=O)N2CCCCC2)cc1NC(=O)c1ccc2ccccc2n1	-0.376
CC(=O)/C=C/c1ccc2ccccc2n1	0.038
NC(=O)C(c1ncc(C(F)(F)F)cc1Cl)c1c(Cl)cccc1Cl (configuration not stated)	-0.197
CNC(=O)CCCCCNS(=O)(=O)c1ccc(C)cc1	0.0156

SMILES	z-score
N=c1c(C(=O)NCc2ccco2)cc2c(=O)n3ccccc3nc2n1CCc1ccccc1	4.11 (active)
CC1CCc2nn(CC(=O)N3CCN(C(=O)c4ccco4)CC3)cc2C1 (configuration not stated)	3.92 (active)
Cc1cc(NC(=O)/C=C/c2ccccc2Cl)n(-c2nc3ccccc3[nH]2)n1	0.0437
COc1ccc(Cl)c(N2CCN(CCCNC(=O)Nc3ccc(C)cc3)CC2)c1	2.3
CN(C)c1cccc(C(=O)Nc2ccc(N3CCOCC3)cc2)c1	-0.0628
O=C(CSc1ncnc2c1cnn2-c1ccc(Cl)cc1)NCc1ccc2c(c1)OCO2	3.12 (active)
COC(=O)c1ccccc1NC(=S)NC(NC(=O)COc1ccccc1)C(Cl)(Cl)Cl (configuration not stated)	-0.203
Cc1cc2nc(C)n(CCCNC(=O)Nc3cccc4ccccc34)c2cc1C	-0.0533
CCC(=O)Nc1nnc(-c2ccco2)o1	2.14
CCCC1Cc2c(sc(NC(=S)NC(=O)c3ccccc3)c2C#N)CO1 (configuration not stated)	0.489
O=C1c2ccccc2C(=O)N1Nc1ccccc1	4.88 (active)
CCOc1ccc(-c2nc(-c3ccc(OC)cc3)no2)cc1OCC	2.87
Cc1ccc(NC(=O)C(NC2CCCc3ccccc32)c2ccccc2)cc1Cl (configuration not stated)	-0.174
Cc1[nH]n(-c2ccccc2)c(=O)c1C=Nc1cccc2cccnc12	0.652
Cc1ccc(C)c(N2C(=O)CN=C2Nc2ccccc2Cl)c1	-0.307
CC(=O)Nc1ccc(S(=O)(=O)NC2(C(F)(F)F)NC(=O)N(C3CCCCC3)C2=O)cc1 (configuration not stated)	-0.0965
CCCN(CCC)S(=O)(=O)c1ccc(C(=O)Nc2nnc(CSC)o2)cc1	0.35
CCCCN(CCCC)c1nc2ccccc2nc1C(C#N)C(=O)NCCCOC (configuration not stated)	6.64 (active)
COc1ccc(C(=O)N2C(=S)NC(=O)/C2=C\c2ccc(C)cc2)cc1	2.75
Cc1ccc(S(=O)(=O)N2CCN(c3ccc4nnc(-c5ccccc5)n4n3)CC2)cc1	-0.183
COc1ccccc1OCc1ccc(C(=O)Nc2ccccc2F)cc1	-0.156
CCn1c(SCC(N)=O)nnc1-c1ccc(S(=O)(=O)N2CCN(C)CC2)cc1	-0.217
CN(C)C(=O)COc1ccc2cc(-c3ccccc3)c(=O)oc2c1	2.32
Cn1c(CN2CCN(C(=O)c3ccccc3)CC2)nc2cc([N+](=O)[O-])ccc21	0.0497
CN(C)C(C)(C)C#CCCCCC#CC(C)(C)N(C)C	-0.195

SMILES	z-score
O=C(CSc1ccc(Cl)cc1)N1CCN(c2ncc(C(F)(F)F)cc2Cl)CC1	-0.0561
CCn1c(=N)c(C(N)=O)cc2c(=O)n3cccc(C)c3nc21	-1.13
Clc1ccc(Cc2ccc(SCc3ccccc3)nn2)c(Cl)c1	3.48 (active)
O=C(Nc1nnc(-c2ccccc2)o1)c1cccc(N2C(=O)CCC2=O)c1	-0.326
O=C(c1cn(-c2ccccc2)nc1-c1cccs1)N(CCO)Cc1ccccc1	-0.178
Cc1ccc(C)c(NC(=O)/C(C#N)=C/c2ccc(Sc3nncn3C)c([N+](=O)[O-])c2)c1	-0.0512
Cc1ccc(NC(=O)NC(=S)NC(=O)c2ccccc2)cc1	1.68
CCC(=O)NCCCCNC(=O)CC	0.217
CCOc1ccc(OCCOCCNCCOC)cc1	0.0989
CCOC(=O)CS(=O)(=O)c1ccc(C(F)(F)F)cn1	-0.0154
CCC1(C)Cc2c(sc3nc(SC)n(Cc4ccccc4)c(=O)c23)CO1 (configuration not stated)	-0.216
NNc1nnc(-c2ccccc2)c(-c2ccccc2)n1	-0.209
CCOC(=O)N1CCN(C(=O)N2CCOCC2)CC1	0.275
Cc1ccc2c(c1)nc(NCCO)n2C	-0.14
CC(=O)Nc1ccc(S(=O)(=O)NCCC(=O)Nc2ccc(C)c(Cl)c2)cc1	-0.0921
Cc1cc(C)nc(SCc2nnc(SCC(=O)Nc3nccs3)n2C)n1	0.465
CC(C)(C)c1ccc(-c2conc2N)cc1	2.09
Cc1nc2ccccc2c(=O)n1/N=C/c1ccc(O)cc1	0.481
Cc1cccc(-n2c(C)nc3c(cnn3-c3ccc(F)cc3)c2=O)c1	1.02
O=C(NC(=S)NNC(=O)c1ccccc1[N+](=O)[O-])c1ccccc1	-0.00864
CCn1c(CCCOc2ccc(Cl)cc2Cl)nnc1SCC(=O)Nc1cccc(F)c1	-0.135
Cn1c(=O)c2c(ncn2CC(=O)Nc2ccccc2)n(C)c1=O	0.318
